Results filed as inconclusive are left out. Where a call stands in place of a potency, no number is given. Active and inactive are the calls of the source. Calls follow the shape of the full dose curve.
Assay: qHTS assay for small molecule agonists of the p53 signaling pathway (AID 651631); also: nearly all actives have a fitted effect of over 15% in size
Details: HCT-116 p53RE-bla reporter, beta-lactamase FRET ratio, 16 h; series mostly up to 73.3 µM
Text: U.S. Tox21 Program National Center for Advancing Translational Sciences [NCATS] NIH Chemical Genomics Center [NCGC] U.S. Environmental Protection Agency [EPA] National Institutes of Environmental Health Sciences [NIEHS] National Toxicology Program [NTP] U.S. Food and Drug Administration [FDA] Tox21 Assay Overview: p53, a tumor suppressor protein, is activated following cellular insult, including DNA damage and other cellular stresses. The activation of p53 regulates cell fate by inducing DNA repair, cell cycle arrest, apoptosis, or cellular senescence. The activation of p53, therefore, is a good indicator of DNA damage and other cellular stresses. The CellSensor p53RE-bla HCT-116 cell line (Invitrogen) contains a stably integrated beta-lactamase reporter gene under control of the p53 response elements. The activation of the reporter gene under culture conditions can be detected by fluorescence intensity. This cell line was used to screen the Tox21 compound library in a 1536-well plate format and to identify agonists that activate the p53 signaling pathway.
Tox21 Assay Protocol Summary: The p53RE-bla cells were dispensed at 4,000 cells/5 ul/well in 1536-well black wall/clear bottom plates using a Multidrop dispenser. After the assay plates were incubated at a 37 C/5% CO2 incubator for 5 hours, 23 nL of compounds dissolved in DMSO, positive controls or DMSO only was transferred to the assay plate by a pin tool. The plates were incubated at 37 C for 16 hours. After 1 uL of LiveBLAzerTM B/G FRET substrate was added using a Flying Reagent Dispenser, the plates were incubated at room temperature for 2 hours, and fluorescence intensity was measured by an Envision plate reader.
Potency is read from the fitted curve at half-maximal effect.

| SMILES | Potency |
| --- | --- |
| CCCCCN(CCCCC)C(=O)C(CCC(=O)O)NC(=O)c1ccc(Cl)c(Cl)c1 (stereo not given) | inactive |
| CC12CCC(CC1=O)C2(C)C (stereo not given) | inactive |
| CN(C)N=Nc1ccccc1 | inactive |
| CC(=O)OC(C)(C)C | inactive |
| Cc1ccc(Nc2ccc(O)c3c2C(=O)c2ccccc2C3=O)cc1 | inactive |
| CN(C)CCOC(c1ccc(Cl)cc1)c1ccccn1 (stereo not given) | inactive |
| O=[N+]([O-])c1ccc(Oc2ccc([N+](=O)[O-])cc2)cc1 | inactive |
| Cc1nccn1CC1CCc2c(c3ccccc3n2C)C1=O (stereo not given) | inactive |
| C[C@H](O)C(=O)Nc1c(I)c(C(=O)NC(CO)CO)c(I)c(C(=O)NC(CO)CO)c1I | inactive |
| NC(=O)c1ncn([C@@H]2O[C@H](CO)[C@@H](O)[C@H]2O)c1O | inactive |
| CCCOCC(C)OCC(C)O (stereo not given) | inactive |
| Cc1ncc(CSSCc2cnc(C)c(O)c2CO)c(CO)c1O | inactive |
| NC(=O)c1ncn([C@@H]2O[C@H](CO)[C@@H](O)[C@H]2O)c1N | inactive |
| C=C(C)C1CC=C(C)C(O)C1 (stereo not given) | inactive |
| COC(C(=O)O)c1ccccc1 (stereo not given) | inactive |
| C#CC(O)CCCCC (stereo not given) | inactive |
| CC(=O)O[C@H](CC(=O)[O-])C[N+](C)(C)C | inactive |
| CCO[Si](CCCN=C=O)(OCC)OCC | inactive |
| C=CCn1c(=O)n([C@@H]2O[C@H](CO)[C@@H](O)[C@H]2O)c2nc(N)[nH]c(=O)c21 | inactive |
| Cc1cc(C)c(NC(=O)CN(CC(=O)O)CC(=O)O)c(C)c1Br | inactive |

| SMILES | Potency |
| --- | --- |
| CC(C)(O)c1ccccc1 | inactive |
| CCCCc1ccc(N)cc1 | inactive |
| COc1ccc(NC(C)=O)cc1 | inactive |
| Cc1c(C)n(CCN(C)C)c2ccc(C(=O)OCCN(C)C)cc12 | 26.6 µM (active) |
| NC(=O)CCCCC1CCSS1 (stereo not given) | inactive |
| CC(=O)NC(Cc1ccccc1)C(=O)O (stereo not given) | inactive |
| OCCCCCCO | inactive |
| COc1cc(CCC(C)=O)ccc1O | inactive |
| Nc1nc2c(ncn2CCC(CO)CO)c(=O)[nH]1 | inactive |
| CC(C)N1C(=O)c2ccccc2C1=O | inactive |
| CCC(=O)c1cccc(Cl)c1 | inactive |
| C=CCOc1nc(OCC=C)nc(OCC=C)n1 | inactive |
| CCCCC1CCCCC(=O)O1 (stereo not given) | inactive |
| CCCCNc1ccccc1 | inactive |
| CC(O)CN(CCCN(C)C)CCCN(C)C (stereo not given) | inactive |
| CCOC(=O)[C@H](CCc1ccccc1)N[C@@H](C)C(=O)N1CCC[C@H]1C(=O)O | inactive |
| Cc1nc(-c2ccc(OCC(C)C)c(C#N)c2)sc1C(=O)O | inactive |
| CC(C=O)Cc1ccc(C(C)C)cc1 (stereo not given) | inactive |
| OCC(CO)(CO)COCC(CO)(CO)CO | inactive |
| COC(=O)[C@H]1[C@H]2C[C@@H]3c4[nH]c5cc(OC)ccc5c4CCN3C[C@H]2C[C@@H](OC(=O)COc2ccc(OC)cc2)[C@@H]1OC | inactive |

From PubChem BioAssay (Tox21)
